# Results: PMC11006913
# Positions count from the first letter of the chain named.
# Legend:
# Assay in all cases: PBM; 200 nM protein, PBS
# Conditions in all cases: dsDNA, one strand shown
# HOXB6 [1] = target: HOXB6 (Homo sapiens, UniProt P17509 132-218, K202E)
# HOXB6 [2] = target: HOXB6 (Homo sapiens, UniProt P17509 132-218)
# HOXA2 [3] = target: HOXA2 (Homo sapiens, UniProt O43364 129-215, R185T)
# HOXB9 [4] = target: HOXB9 (Homo sapiens, UniProt P17482 171-250)
# HOXB9 [5] = target: HOXB9 (Homo sapiens, UniProt P17482 171-250, R186Q)
# Sequence of HOXB9 (Homo sapiens, UniProt P17482 171-250, R186Q) (P17482 171-250 R186Q): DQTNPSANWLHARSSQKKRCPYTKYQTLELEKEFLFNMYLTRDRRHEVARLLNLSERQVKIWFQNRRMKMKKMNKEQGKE
# HOXA2 [6] = target: HOXA2 (Homo sapiens, UniProt O43364 129-215)
# Sequence of HOXA2 (Homo sapiens, UniProt O43364 129-215) (O43364 129-215): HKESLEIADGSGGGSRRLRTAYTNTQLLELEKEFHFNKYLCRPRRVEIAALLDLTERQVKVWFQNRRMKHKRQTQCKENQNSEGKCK
# HESX1 = HESX1 (Homo sapiens, UniProt Q9UBX0 95-180)
# Sequence of HESX1 (Q9UBX0 95-180): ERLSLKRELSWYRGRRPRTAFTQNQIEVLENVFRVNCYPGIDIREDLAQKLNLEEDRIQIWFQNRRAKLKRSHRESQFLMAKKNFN
# SIX6 [7] = target: T1, SIX6 (Homo sapiens, UniProt O95475 114-200, T165G)
# T1 sequence: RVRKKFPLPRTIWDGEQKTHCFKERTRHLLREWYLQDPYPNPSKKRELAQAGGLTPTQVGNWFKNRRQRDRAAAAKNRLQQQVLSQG
# HOXD13 [8] = target: HOXD13 (Homo sapiens, UniProt P35453 263-343, T313R)
# Sequence of HOXD13 (Homo sapiens, UniProt P35453 263-343, T313R) (P35453 263-343 T313R): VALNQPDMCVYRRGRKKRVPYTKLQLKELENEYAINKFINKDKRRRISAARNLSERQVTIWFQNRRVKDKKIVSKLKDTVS
# HOXA2 [9] = target: HOXA2 (Homo sapiens, UniProt O43364 129-215, R185K)
# Sequence of HOXA2 (Homo sapiens, UniProt O43364 129-215, R185K) (O43364 129-215 R185K): as the sequence (O43364 129-215) above, with R57K counted along it
# HOXD13 [10] = target: HOXD13 (Homo sapiens, UniProt P35453 263-343)
# Sequence of HOXD13 (Homo sapiens, UniProt P35453 263-343) (P35453 263-343): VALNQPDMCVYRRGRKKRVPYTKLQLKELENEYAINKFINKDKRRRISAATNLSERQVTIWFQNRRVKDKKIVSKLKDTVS
# HOXD13 [11] = target: HOXD13 (Homo sapiens, UniProt P35453 263-343, T313A)
# Sequence of HOXD13 (Homo sapiens, UniProt P35453 263-343, T313A) (P35453 263-343 T313A): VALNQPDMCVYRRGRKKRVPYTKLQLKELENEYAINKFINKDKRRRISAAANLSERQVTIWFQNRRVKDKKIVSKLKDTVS
# HOXA2 [12] = target: HOXA2 (Homo sapiens, UniProt O43364 129-215, Y150S)
# Sequence of HOXA2 (Homo sapiens, UniProt O43364 129-215, Y150S) (O43364 129-215 Y150S): as the sequence (O43364 129-215) above, with Y22S counted along it
# SIX6 [13] = target: T2, SIX6 (Homo sapiens, UniProt O95475 114-200, T165A)
# T2 sequence: T1 sequence with G52A
# ALX1 [14] = target: ALX1 (Homo sapiens, UniProt Q15699 118-204, L144V)
# Sequence of ALX1 (Homo sapiens, UniProt Q15699 118-204, L144V) (Q15699 118-204 L144V): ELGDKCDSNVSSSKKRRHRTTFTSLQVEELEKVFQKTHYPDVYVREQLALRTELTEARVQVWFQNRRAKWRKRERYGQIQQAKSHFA
# ALX1 [15] = target: ALX1 (Homo sapiens, UniProt Q15699 118-204, L144R)
# Sequence of ALX1 (Homo sapiens, UniProt Q15699 118-204, L144R) (Q15699 118-204 L144R): as the sequence (Q15699 118-204 L144V) above, with V27R counted along it
# NKX3-2 [16] = target: NKX3-2 (Homo sapiens, UniProt P78367 192-278, P234S)
# Sequence of NKX3-2 (Homo sapiens, UniProt P78367 192-278, P234S) (P78367 192-278 P234S): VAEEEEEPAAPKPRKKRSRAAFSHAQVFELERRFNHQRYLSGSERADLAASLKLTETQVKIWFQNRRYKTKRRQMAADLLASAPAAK
# ALX1 [17] = target: ALX1 (Homo sapiens, UniProt Q15699 118-204)
# Sequence of ALX1 (Homo sapiens, UniProt Q15699 118-204) (Q15699 118-204): as the sequence (Q15699 118-204 L144V) above, with V27L counted along it
# NKX3-2 [18] = target: NKX3-2 (Homo sapiens, UniProt P78367 192-278)
# Sequence of NKX3-2 (Homo sapiens, UniProt P78367 192-278) (P78367 192-278): as the sequence (P78367 192-278 P234S) above, with S43P counted along it
# Sequence of HOXA2 (Homo sapiens, UniProt O43364 129-215, R185T) (O43364 129-215 R185T): as the sequence (O43364 129-215) above, with R57T counted along it
# Sequence of HOXB6 (Homo sapiens, UniProt P17509 132-218, K202E) (P17509 132-218 K202E): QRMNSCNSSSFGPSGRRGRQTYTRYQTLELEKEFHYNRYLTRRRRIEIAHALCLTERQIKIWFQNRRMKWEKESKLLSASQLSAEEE
# Sequence of HOXB6 (Homo sapiens, UniProt P17509 132-218) (P17509 132-218): as the sequence (P17509 132-218 K202E) above, with E71K counted along it
# Sequence of HOXB9 (Homo sapiens, UniProt P17482 171-250) (P17482 171-250): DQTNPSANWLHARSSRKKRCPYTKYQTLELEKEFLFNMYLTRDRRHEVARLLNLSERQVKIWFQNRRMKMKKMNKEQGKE
sequence,measurement,setting,value
CGCGTGCC,binding signal,HOXB6 [1],"9.06 upbm affinity estimate (log intensity, higher = more binding, comparable within an allelic series)"
same,binding signal,HOXB6 [2],"9.06 upbm affinity estimate (log intensity, higher = more binding, comparable within an allelic series)"
CCCCGGTC,binding signal,HOXB6 [1],"8.98 upbm affinity estimate (log intensity, higher = more binding, comparable within an allelic series)"
same,binding signal,HOXB6 [2],"9.03 upbm affinity estimate (log intensity, higher = more binding, comparable within an allelic series)"
ATCAATAG,binding signal,HOXA2 [3],"9.12 upbm affinity estimate (log intensity, higher = more binding, comparable within an allelic series)"
same,binding signal,HOXB9 [4],"10.1 upbm affinity estimate (log intensity, higher = more binding, comparable within an allelic series)"
same,binding signal,HOXB9 [5],"10.1 upbm affinity estimate (log intensity, higher = more binding, comparable within an allelic series)"
same,binding signal,HOXA2 [6],"9.47 upbm affinity estimate (log intensity, higher = more binding, comparable within an allelic series)"
GCATAAAC,binding signal,HESX1,"7.44 upbm affinity estimate (log intensity, higher = more binding, comparable within an allelic series)"
ACGATCAA,binding signal,HESX1,"7.32 upbm affinity estimate (log intensity, higher = more binding, comparable within an allelic series)"
CTGGTGTC,binding signal,SIX6 [7],"10.6 upbm affinity estimate (log intensity, higher = more binding, comparable within an allelic series)"
GAGAATGA,binding signal,HESX1,"7.23 upbm affinity estimate (log intensity, higher = more binding, comparable within an allelic series)"
AATTTATG,binding signal,HOXA2 [3],"10.1 upbm affinity estimate (log intensity, higher = more binding, comparable within an allelic series)"
same,binding signal,HOXD13 [8],"10.7 upbm affinity estimate (log intensity, higher = more binding, comparable within an allelic series)"
same,binding signal,HOXA2 [9],"11.9 upbm affinity estimate (log intensity, higher = more binding, comparable within an allelic series)"
same,binding signal,HOXD13 [10],"11.6 upbm affinity estimate (log intensity, higher = more binding, comparable within an allelic series)"
same,binding signal,HOXD13 [11],"11.5 upbm affinity estimate (log intensity, higher = more binding, comparable within an allelic series)"
same,binding signal,HOXA2 [12],"10.9 upbm affinity estimate (log intensity, higher = more binding, comparable within an allelic series)"
same,binding signal,HOXA2 [6],"10.1 upbm affinity estimate (log intensity, higher = more binding, comparable within an allelic series)"
ACACCACC,binding signal,SIX6 [7],"10.3 upbm affinity estimate (log intensity, higher = more binding, comparable within an allelic series)"
TCATATCA,binding signal,SIX6 [7],"11.2 upbm affinity estimate (log intensity, higher = more binding, comparable within an allelic series)"
CATGACAC,binding signal,SIX6 [7],"10.7 upbm affinity estimate (log intensity, higher = more binding, comparable within an allelic series)"
AGGTGTAA,binding signal,SIX6 [7],"10.5 upbm affinity estimate (log intensity, higher = more binding, comparable within an allelic series)"
GGTGACAC,binding signal,SIX6 [7],"10.4 upbm affinity estimate (log intensity, higher = more binding, comparable within an allelic series)"
same,binding signal,SIX6 [13],"10.4 upbm affinity estimate (log intensity, higher = more binding, comparable within an allelic series)"
GACACCCC,binding signal,SIX6 [7],"10.6 upbm affinity estimate (log intensity, higher = more binding, comparable within an allelic series)"
ACGACACC,binding signal,SIX6 [7],"10.6 upbm affinity estimate (log intensity, higher = more binding, comparable within an allelic series)"
same,binding signal,SIX6 [13],"10.6 upbm affinity estimate (log intensity, higher = more binding, comparable within an allelic series)"
GGTGATTA,binding signal,HOXA2 [3],"12.6 upbm affinity estimate (log intensity, higher = more binding, comparable within an allelic series)"
same,binding signal,HOXA2 [9],"13.1 upbm affinity estimate (log intensity, higher = more binding, comparable within an allelic series)"
GACCGCCC,binding signal,HOXA2 [3],"7.33 upbm affinity estimate (log intensity, higher = more binding, comparable within an allelic series)"
same,binding signal,ALX1 [14],"6.66 upbm affinity estimate (log intensity, higher = more binding, comparable within an allelic series)"
same,binding signal,HOXA2 [9],"10.1 upbm affinity estimate (log intensity, higher = more binding, comparable within an allelic series)"
same,binding signal,ALX1 [15],"6.49 upbm affinity estimate (log intensity, higher = more binding, comparable within an allelic series)"
same,binding signal,HOXA2 [12],"10.4 upbm affinity estimate (log intensity, higher = more binding, comparable within an allelic series)"
same,binding signal,NKX3-2 [16],"10.5 upbm affinity estimate (log intensity, higher = more binding, comparable within an allelic series)"
same,binding signal,ALX1 [17],"6.57 upbm affinity estimate (log intensity, higher = more binding, comparable within an allelic series)"
same,binding signal,HOXA2 [6],"7.29 upbm affinity estimate (log intensity, higher = more binding, comparable within an allelic series)"
same,binding signal,NKX3-2 [18],"10.5 upbm affinity estimate (log intensity, higher = more binding, comparable within an allelic series)"
